This is an account of results in PMC4336329 (PLoS ONE, 2015).

Out of some 310,000 compounds screened, about 2,200 (0.71%) showed an effect of 50% or more. Effects have a minus sign here. The list comes from a sample in which strong results are over-represented; it also holds similar structures and randomly drawn compounds.

Sequence of human ether-à-go-go-related gene (hERG) potassium channel (Q12809 whole entry, looked up): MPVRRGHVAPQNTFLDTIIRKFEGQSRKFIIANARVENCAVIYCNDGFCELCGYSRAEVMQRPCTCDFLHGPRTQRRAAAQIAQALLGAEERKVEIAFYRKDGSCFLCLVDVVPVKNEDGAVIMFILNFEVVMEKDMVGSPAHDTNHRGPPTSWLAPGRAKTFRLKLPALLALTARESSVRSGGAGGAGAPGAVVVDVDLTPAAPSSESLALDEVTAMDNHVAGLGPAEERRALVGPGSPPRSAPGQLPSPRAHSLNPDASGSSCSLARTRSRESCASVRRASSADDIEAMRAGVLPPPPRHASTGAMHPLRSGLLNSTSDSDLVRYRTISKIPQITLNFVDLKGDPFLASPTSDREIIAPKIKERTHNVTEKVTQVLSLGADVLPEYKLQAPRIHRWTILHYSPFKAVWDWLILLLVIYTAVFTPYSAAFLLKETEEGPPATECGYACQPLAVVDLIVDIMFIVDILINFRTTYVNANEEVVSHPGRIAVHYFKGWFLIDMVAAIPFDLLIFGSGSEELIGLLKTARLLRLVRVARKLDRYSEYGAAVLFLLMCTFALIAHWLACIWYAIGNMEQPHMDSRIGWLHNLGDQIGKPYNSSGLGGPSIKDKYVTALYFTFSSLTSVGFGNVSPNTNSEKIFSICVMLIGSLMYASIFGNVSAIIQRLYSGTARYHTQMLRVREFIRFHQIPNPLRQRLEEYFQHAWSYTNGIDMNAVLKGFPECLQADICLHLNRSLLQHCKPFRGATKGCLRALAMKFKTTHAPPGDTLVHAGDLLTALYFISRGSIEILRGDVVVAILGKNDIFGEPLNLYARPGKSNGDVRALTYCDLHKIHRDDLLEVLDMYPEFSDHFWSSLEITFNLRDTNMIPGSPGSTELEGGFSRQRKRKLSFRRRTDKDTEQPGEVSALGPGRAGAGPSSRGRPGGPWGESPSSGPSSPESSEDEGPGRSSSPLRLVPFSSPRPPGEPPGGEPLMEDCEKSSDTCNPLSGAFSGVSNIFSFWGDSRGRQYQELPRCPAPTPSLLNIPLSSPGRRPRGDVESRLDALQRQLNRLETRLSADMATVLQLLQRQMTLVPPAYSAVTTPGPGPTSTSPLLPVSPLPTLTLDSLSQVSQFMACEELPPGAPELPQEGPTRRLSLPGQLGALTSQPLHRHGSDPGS

This experiment concerns the target human ether-à-go-go-related gene (hERG) potassium channel (human, UniProt Q12809). Put plainly: primary screen, population patch clamp on CHO cells stably expressing hERG; higher = less effect of the substance.
Turning to `CCN(c1ccccc1)S(=O)(=O)c1cccc(C(=O)NCC2(N(C)C)CCCCC2)c1`, the “hERG current change (%, negative = inhibition) at 1uM” value amounted to -11%.
As to `COc1ccc(S(=O)(=O)N2CCCC2CNC(=O)C(=O)NC2CCCCCC2)cc1` (stereo not drawn), the “hERG current change (%, negative = inhibition) at 1uM” value came to -3.96%.
For `CCOC(=O)C1(CCOc2ccccc2)CCN(Cc2ccc(OC)c(O)c2)CC1`, the “hERG current change (%, negative = inhibition) at 1uM” value is on record as -88.3%.
In the case of `COc1ccc(OCc2n(CC(=O)OC3CC(C)CCC3C(C)C)c3ccccc3[n+]2C)cc1.[Cl-]` (stereo not drawn), the “hERG current change (%, negative = inhibition) at 1uM” value worked out at -45.5%.
For the molecule `COc1ccc(CCC(=O)Nc2nc3ccccc3[nH]2)cc1OC`, the “hERG current change (%, negative = inhibition) at 1uM” value is recorded as -51.1%.
On to `Cc1cc(C)c([C@@H]2C[C@H]3CN(C4CCCC4)C(=O)[C@]34CCCN24)c(-n2cccn2)c1`, for which the “hERG current change (%, negative = inhibition) at 1uM” value was -71.7%.
As to `CCNc1nc(CSc2ccccc2)nc2sc(C)c(C)c12`, the “hERG current change (%, negative = inhibition) at 1uM” value is 6.57%.
On to `Cc1cccc(-c2ccc(NC(=O)C3CCN(CC4CC4)CC3)cc2)c1`, for which the “hERG current change (%, negative = inhibition) at 1uM” value stood at -5.16%.
Take `Cl.Fc1ccc(C(OCCN2CCCC2)c2ccc(F)cc2)cc1`: the “hERG current change (%, negative = inhibition) at 1uM” value was -37.9%.
On to `COc1ccc(NC(=S)N2CCC(c3nc4ccc(Cl)cc4[nH]3)CC2)c(OC)c1`, for which the “hERG current change (%, negative = inhibition) at 1uM” value was determined as 1.15%.
Turning to `O=C(O)Cn1c(=O)c2c3c(sc2n(Cc2ccc(Cl)cc2Cl)c1=O)CCCC3`, the “hERG current change (%, negative = inhibition) at 1uM” value is 6.14%.
As for `CC(=O)Nc1ccc2c(c1)nc(CCN1CCC(C)CC1)n2C`, the “hERG current change (%, negative = inhibition) at 1uM” value is listed as 12.4%.
As to `O=C(c1ccco1)N1CCN(C(=O)c2ccc(-c3ccccc3Cl)o2)CC1`, the “hERG current change (%, negative = inhibition) at 1uM” value is reported as -13.8%.
Take `Cc1ccc(C2C(=O)N(C3CCC(C)CC3)CC(=O)N2C2CCCC2)cc1` (stereo not drawn): the “hERG current change (%, negative = inhibition) at 1uM” value was -13.1%.
Consider `Cc1ccc([N+](=O)[O-])c(OCCCN2CCCCCC2)c1.O=C(O)C(=O)O`, for which the “hERG current change (%, negative = inhibition) at 1uM” value is -14.5%.
Regarding `CCOC(=O)C1(CCc2ccccc2)CCN(Cc2cccc3c2OCO3)CC1`, the “hERG current change (%, negative = inhibition) at 1uM” value is on record as -63.7%.
With `Clc1ccc(-c2nnc(NCc3ccccc3)c3ccccc23)cc1`, the “hERG current change (%, negative = inhibition) at 1uM” value was 4.55%.
Under `COc1ccccc1/C=C/CN1CCCC(CO)(CCc2ccccc2)C1` (stereo not drawn) stands -31.4%.
For `CC1(C)Cc2cccc(OCC(=O)N3CCN(c4ccccc4)CC3)c2O1`, the “hERG current change (%, negative = inhibition) at 1uM” value is recorded as -2.57%.
On to `Clc1ccc(SCCCN2CCCCC2)cc1.O=C(O)C(=O)O`, for which the “hERG current change (%, negative = inhibition) at 1uM” value was -24.5%.
As for `COc1ccc(OCC(O)CN(C)C(=O)/C=C/c2cccc([N+](=O)[O-])c2)cc1` (stereo not drawn), the “hERG current change (%, negative = inhibition) at 1uM” value is recorded as -56.7%.
For `COC(=O)c1ccc(C)c(NC(=O)c2ccc(Cl)c([N+](=O)[O-])c2)c1`, the “hERG current change (%, negative = inhibition) at 1uM” value is 5.94%.
For the molecule `O=C(O)CCC(=O)NNC(=O)c1cccs1`, the “hERG current change (%, negative = inhibition) at 1uM” value worked out at 15.5%.
For `CC(C)CCNC(=O)C12CN(Cc3ccccc3)CC1C(c1cccc([N+](=O)[O-])c1)=NO2` (stereo not drawn), the “hERG current change (%, negative = inhibition) at 1uM” value is 9.69%.
As to `O=C(CN1CCCCCC1)Nc1ccc([N+](=O)[O-])cc1Br`, the “hERG current change (%, negative = inhibition) at 1uM” value came out at 10.1%.
As for `Cl.NS(=O)(=O)c1ccc(CCNCc2cc(Cl)ccc2OCc2ccccc2)cc1`, the “hERG current change (%, negative = inhibition) at 1uM” value is on record as -59.3%.
As for `CCOC(=O)C1(Cc2ccc(Cl)cc2)CCN(Cc2nccn2CC)CC1`, the “hERG current change (%, negative = inhibition) at 1uM” value is -57%.
With `COc1ccc(NC(=O)c2ccc(S(=O)(=O)N3CCCC3)cc2)cc1OC` the figure was -102%; with `O=C(c1sc2cc([N+](=O)[O-])ccc2c1Cl)N1CCOCC1`, 0.235%.
Turning to `COC(=O)c1ccc(CN2CCCC(C(=O)c3cc(F)ccc3OC)C2)cc1` (stereo not drawn), the “hERG current change (%, negative = inhibition) at 1uM” value is recorded as -8.3%.
With `COc1ccc(-n2ccnc2CN2CCCC(CO)(Cc3cccc(OC)c3)C2)cc1` (stereo not drawn) the figure was 0.509%; with `CCOC(=O)c1oc2cc(OCC(N)=O)ccc2c(=O)c1-c1ccc(OC)c(OC)c1`, 15.2%.
On to `CS(=O)(=O)N(CC(=O)Nc1cccc(F)c1)Cc1ccccc1`, for which the “hERG current change (%, negative = inhibition) at 1uM” value is reported as 20.1%.
With `O=C(NCCCCCCNC(=O)NCc1ccco1)NCc1ccco1`, the “hERG current change (%, negative = inhibition) at 1uM” value is recorded as 6.09%.
Take `CC(CCc1ccccc1)NCC(O)c1cccc([N+](=O)[O-])c1.Cl` (stereo not drawn): the “hERG current change (%, negative = inhibition) at 1uM” value came to -8.42%.
Turning to `Cc1csc(N(C)C(=O)CSc2nnc(COc3ccccc3C)o2)n1`, the “hERG current change (%, negative = inhibition) at 1uM” value was determined as 6.62%.
`COc1ccc(-c2cc(C3CCN(Cc4ccc([N+](=O)[O-])cc4)CC3)[nH]n2)cc1`: the “hERG current change (%, negative = inhibition) at 1uM” value came to -44.3%.
With `Cc1ccc(N2C(=O)/C(=C/N3CCN(C(=O)c4ccco4)CC3)C(=O)NC2=S)cc1C` the figure was 1.67%.
Take `Cc1ccc(C(=O)Cn2c(=N)n(CCN3CCOCC3)c3ccccc32)cc1.[Br-]`: the “hERG current change (%, negative = inhibition) at 1uM” value worked out at -20.3%.
As to `CCCCOC(=O)c1ccc(OC(=O)c2cccnc2)cc1`, the “hERG current change (%, negative = inhibition) at 1uM” value was 5.73%.
As to `CCN(CC)CCn1nc2c3c(cccc3c1=O)-c1ccccc1-2`, the “hERG current change (%, negative = inhibition) at 1uM” value is on record as -50%.
On to `CC(=O)Nc1ccc(N(C(=O)c2ccccn2)C(C(=O)NC2CCCCC2)c2ccc(F)cc2)cc1` (stereo not drawn), for which the “hERG current change (%, negative = inhibition) at 1uM” value worked out at 12.2%.
Take `CCN(Cc1ccncc1)C(=O)c1cc(COc2c(C)cccc2C)on1`: the “hERG current change (%, negative = inhibition) at 1uM” value is -63.1%.
For `CCOC(=O)CSc1nnc(Cn2c(=O)sc3ccccc32)n1C`, the “hERG current change (%, negative = inhibition) at 1uM” value was determined as -3.18%.
With `O=C(COC(=O)CCN1C(=O)c2ccccc2C1=O)Nc1ccccc1[N+](=O)[O-]` the figure was 16.6%; with `CCC(C)Sc1nc2c(c(=O)[nH]c(=O)n2C)n1Cc1ccc(Cl)cc1` (stereo not drawn), 2.15%.
As to `O=C(c1cccc(S(=O)(=O)N2CCOCC2)c1)N(Cc1ccco1)Cc1cccs1`, the “hERG current change (%, negative = inhibition) at 1uM” value worked out at -6.4%.
For `O=C(c1cc([N+](=O)[O-])ccc1N1CCOCC1)N1CCN(c2ccc([N+](=O)[O-])cc2)CC1`, the “hERG current change (%, negative = inhibition) at 1uM” value is -74%.
Consider `O=C(c1ccc(Cl)s1)N1CCCC1`, for which the “hERG current change (%, negative = inhibition) at 1uM” value stood at 6.35%.
With `COCCNC(=O)c1cc2c(=O)n3cccc(C)c3nc2n1C` the figure was 22.6%.
Consider `Cc1ccc(CCC(=O)Nc2ccccc2F)s1`, for which the “hERG current change (%, negative = inhibition) at 1uM” value worked out at 4.84%.
As to `CCC(C)(C)NC(=O)CN(C(=O)c1snc(C(N)=O)c1N)c1ccc2c(c1)OCO2`, the “hERG current change (%, negative = inhibition) at 1uM” value is 3.43%.
Regarding `C=CCc1ccc(OCC(O)CN2CCN(c3ccccc3)CC2)c(OC)c1.Cl` (stereo not drawn), the “hERG current change (%, negative = inhibition) at 1uM” value is listed as -33.7%.
Under `CCCCN(C(=O)c1ccc(C)c(S(=O)(=O)N2CCOCC2)c1)c1c(N)n(CCCC)c(=O)[nH]c1=O` stands 5.43%; under `CC(C)(C)NC(=O)/C(=C\C=C\c1ccccc1)NC(=O)c1ccc([N+](=O)[O-])cc1`, 11.2%; under `CCCN1CCN(CCCNC(=O)c2cc3c(s2)-c2c(C)cccc2OC3)CC1`, -67.5%.
Consider `CC(=O)c1ccc(NC(=S)Nc2cccc(Cl)c2C)cc1`, for which the “hERG current change (%, negative = inhibition) at 1uM” value is on record as 12.3%.
Under `CCOCCCNC(=O)c1cn(C)c(=O)c2cc(OC)c(OC)cc12` stands 9.51%; under `O=C(OCc1nnc(-c2ccc([N+](=O)[O-])cc2)o1)C1CC(=O)N(CCc2ccccc2)C1` (stereo not drawn), -17.8%.
As to `COc1ccc(CCNc2nc(-c3cccnc3)cs2)cc1OC`, the “hERG current change (%, negative = inhibition) at 1uM” value was 23.6%.
